Experiment [1] is described as follows: liver-stage malaria parasite growth inhibition, primary screen, cell-based, HepG2, luciferase luminescence, HepG2 viability (AID 624349; in the data active = parasite load remaining mostly below about 12%, no sharp cut-off; inactive = mostly above about 10%;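 note: 100% = mean of DMSO negative control wells on the same plate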). Particulars: P. berghei liver stage in HepG2, luciferase luminescence, concentration not given here; parasite load remaining: stronger effect = lower value; viability: measured here: HepG2 viability without parasites.
Experiment [2] in a line: sensitizers of A549 cells to miR-34 induction, primary screen, imaging, A549 dox-inducible miR-34, nuclei and caspase counts (AID 1347080;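 active = compounds whose cell count with miR-34 switched on is under 0.7 times the count with it off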). The note with it: A549 miR-34 inducible, Hoechst nuclei count, 48 h.
Experiment [3] in a line: survival rescue of mitochondrial mutant cells in low glucose, primary screen, MELAS cybrids, Rieske KO mouse fibroblasts, CellTiter-Glo (AID 1508586).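 Note: z relative to plate mean and SD of compound and empty wells.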
The target in experiment [4] is NAD(+) hydrolase SARM1 (Homo sapiens) (UniProt Q6SZW1). Nature of the experiment: SARM1 TIR NADase inhibitors, cell lysate, NAD-Glo luminescence (AID 1508614;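 active = compound whose remaining NAD level is above about 45 nM, limit read from the data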;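 note: higher remaining NAD means stronger inhibition of SARM1 NADase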). The note with it: SAM-TIR HEK293T lysate NADase, at 1 µM, stronger effect = higher value.
A short description of experiment [5]: viability rescue of complex I mutant cybrids, primary screen, cell-based, galactose medium, ATP luminescence (AID 1645843;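 active = z-score of at least 1.8 in each of two replicates, scored against plate mean and spread of sample wells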;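 note: positive z means more ATP and so rescue of galactose-driven cybrid death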). The note with it: complex I mutant cybrid cells, 72 h, stronger effect = higher value.
The mark [6] stands for this setting: stronger effect = lower value, cell number ratio, induced over uninduced.
Setting [7] is: measured here: relative caspase fold change +Dox/-Dox.
The mark [8] stands for this setting: measured here: total cells with miR-34 induction, stronger effect = lower value.
Where [9] appears, read: measured here: total cells without miR-34 induction.
Setting [10] is: MELAS cybrid survival, CellTiter-Glo 48 h, stronger effect = higher value.
The mark [11] stands for this setting: Rieske KO mouse fibroblast survival, CellTiter-Glo 72 h.

Molecules are shown by their SMILES. Several values for one entry are separate records, joined by “and”; a condition that tells them apart may be missing. Equal entries are not always repeated. Activity calls are given as the source filed them.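 Rule for the calls, unless noted: active = mean z-score across replicates of 1.96 or higher in either the MELAS or the Rieske mutant cell line; inactive = the rest.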 Numbered stars: 1 amine (or outer) side, 2 acyl side, 3 side chain; on linkers, the order of the positions; unused ones are H or OH. Bridge positions count the residues as written; N and C are the ends. Square brackets hold non-standard residues; d marks the D form. Peptide text beside a SMILES is read from it. * marks the point of attachment. X4 = NC1=N[C@@H]([C@H](N[*:1])C(=O)[*:2])C[C@H](O)N1; ΔAla(Z-3-ureido) = NC(=O)N/C=C(\N)C(=O)O; β3hOrn = NCCC[C@H](N)CC(=O)*; Dap = NC[C@H](N)C(=O)O

Sequence of NAD(+) hydrolase SARM1 (Homo sapiens) (Q6SZW1 whole entry, looked up): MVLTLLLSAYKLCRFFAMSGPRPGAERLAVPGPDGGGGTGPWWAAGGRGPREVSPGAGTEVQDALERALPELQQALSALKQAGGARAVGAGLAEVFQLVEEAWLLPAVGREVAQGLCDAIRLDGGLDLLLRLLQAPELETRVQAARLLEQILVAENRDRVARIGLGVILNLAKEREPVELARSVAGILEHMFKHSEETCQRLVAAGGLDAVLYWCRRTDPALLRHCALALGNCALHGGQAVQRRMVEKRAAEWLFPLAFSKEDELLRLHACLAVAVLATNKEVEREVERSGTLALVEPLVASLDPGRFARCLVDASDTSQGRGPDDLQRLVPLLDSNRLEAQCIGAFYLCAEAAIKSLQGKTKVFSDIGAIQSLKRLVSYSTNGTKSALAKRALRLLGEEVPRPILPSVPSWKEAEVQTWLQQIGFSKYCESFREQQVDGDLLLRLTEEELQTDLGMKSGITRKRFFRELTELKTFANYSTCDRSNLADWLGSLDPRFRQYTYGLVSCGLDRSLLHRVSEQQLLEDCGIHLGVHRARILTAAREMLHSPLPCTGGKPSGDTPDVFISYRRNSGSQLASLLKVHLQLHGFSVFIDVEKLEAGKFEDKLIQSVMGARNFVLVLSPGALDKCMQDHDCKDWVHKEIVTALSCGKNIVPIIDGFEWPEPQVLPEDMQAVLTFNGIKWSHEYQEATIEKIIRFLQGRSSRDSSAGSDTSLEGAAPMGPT

As to `NCCC[C@H](N)CC(=O)N[C@H]1CNC(=O)[C@H]([C@H]2C[C@H](O)NC(N)=N2)NC(=O)/C(=C/NC(N)=O)NC(=O)[C@H](CO)NC(=O)[C@H](CO)NC1=O` (β3hOrn-[Dap]SS[ΔAla(Z-3-ureido)][X4]; lactam 1-C), the parasite load remaining in experiment [1] was 90.6% (inactive). Moreover, the viability (commonly a read-out of living cells in per cent, often relative to untreated cells) in experiment [1] came to 75%. For the same molecule, the fold change in experiment [2] (setting [6]) was 0.967 (inactive); in experiment [2] (setting [7]), 0.791. Besides, the figures for the cell count in experiment [2] (setting [8]) and in experiment [2] (setting [9]) were 9150 and 9470, respectively. The results for the z-score in experiment [3] (setting [10]) and in experiment [3] (setting [11]) were -0.695 (inactive) and -0.532, respectively. The remaining NAD in experiment [4] was 10 nM (inactive).

Regarding `CO[C@H]1C[C@H](O[C@H]2[C@H](C)[C@@H](O[C@@H]3O[C@H](C)C[C@H](N(C)C)[C@H]3OC(C)=O)[C@@H](C)C[C@@]3(CO3)C(=O)[C@H](C)[C@@H](OC(C)=O)[C@@H](C)[C@@H](C)OC(=O)[C@@H]2C)O[C@@H](C)[C@@H]1OC(C)=O`, in experiment [1], the parasite load remaining is 27.9% (inactive) and 46.8% (inactive). Also, the viability in experiment [1] was 46.5% and 147%. For the same molecule, the fold change in experiment [2] (setting [6]) was 0.951 (inactive) and 0.962 (inactive); in experiment [2] (setting [7]) it was 1.2 and 1.02. Also, the cell count in experiment [2] (setting [8]) was 9570 and 9780; in experiment [2] (setting [9]) it was 10100 and 10200. The z-score in experiment [3] (setting [10]) is 0.411 (inactive) and -0.389 (inactive); in experiment [3] (setting [11]), -0.0819 and -0.533; in experiment [5] it was 0.095 (inactive).

As to `CC1(C)S[C@@H]2[C@H](NC(=O)[C@H](NC(=O)N3CCNC3=O)c3ccccc3)C(=O)N2[C@H]1C(=O)O`, in experiment [1], the parasite load remaining was 109% (inactive). Besides, in experiment [1], the viability is 98.7%. For the same molecule, the values for the fold change in experiment [2] (setting [6]) and in experiment [2] (setting [7]) were 0.917 (inactive) and 1.11, respectively. Also, the cell count was found to be 9220 in experiment [2] (setting [8]) and 10100 in experiment [2] (setting [9]). Moreover, the z-score in experiment [3] (setting [10]) was 0.409 (inactive); in experiment [3] (setting [11]), -0.381. Also, in experiment [4], the remaining NAD was 10 nM (inactive).

For `Cc1cc(NC(=O)Cn2ncc3cc(-c4ccc(F)c(F)c4)ccc32)n(C)n1`, the fold change in experiment [2] (setting [6]) is 0.877 (inactive); in experiment [2] (setting [7]), 0.515. Also, the cell count in experiment [2] (setting [8]) was found to be 4810; in experiment [2] (setting [9]) it was 5490. For the same molecule, the z-score in experiment [3] (setting [10]) was 0.668 (inactive); in experiment [3] (setting [11]), -0.0382; in experiment [5], 0.765 (inactive).

`O=C(O)c1ccc(-c2ccccc2[N+](=O)[O-])o1`: the results for the fold change in experiment [2] (setting [6]) and in experiment [2] (setting [7]) were 0.891 (inactive) and 0.452, respectively. Moreover, the cell count stood at 8650 in experiment [2] (setting [8]) and 9710 in experiment [2] (setting [9]). Besides, the z-score is -0.508 (inactive) in experiment [3] (setting [10]), -0.463 in experiment [3] (setting [11]) and 0.32 (inactive) in experiment [5].

Regarding `C[C@]12CC[C@@H]3c4ccc(OS(=O)(=O)O)cc4CC[C@H]3[C@@H]1CCC2=O`, in experiment [1], the parasite load remaining was 64.3% (inactive) and 61.4% (inactive). Further, the viability in experiment [1] is 99.3% and 74.8%. The fold change was 0.873 (inactive) in experiment [2] (setting [6]) and 0.967 in experiment [2] (setting [7]). Besides, the cell count was 9010 in experiment [2] (setting [8]) and 10300 in experiment [2] (setting [9]). Further, the values for the z-score in experiment [3] (setting [10]) and in experiment [3] (setting [11]) were -0.105 (inactive) and -0.186, respectively. For the same molecule, the remaining NAD in experiment [4] was 10 nM (inactive).

For `Cc1csc(CNc2nccc(-c3cnn(-c4ccccc4)c3)n2)n1`, the fold change in experiment [2] (setting [6]) was 0.775 (inactive); in experiment [2] (setting [7]), 1.81. The cell count in experiment [2] (setting [8]) is 4550; in experiment [2] (setting [9]), 5870. The z-score in experiment [3] (setting [10]) was -0.292 (inactive); in experiment [3] (setting [11]), 0.283; in experiment [5], -0.175 (inactive).

Regarding `COc1ccc(OC)c2c1c(C)cc(=O)n2C`, the fold change was 0.823 (inactive) in experiment [2] (setting [6]) and 0.693 in experiment [2] (setting [7]). Also, the results for the cell count in experiment [2] (setting [8]) and in experiment [2] (setting [9]) were 8060 and 9790, respectively. Moreover, the figures for the z-score in experiment [3] (setting [10]), in experiment [3] (setting [11]) and in experiment [5] were -0.469 (inactive), 0.131 and -0.615 (inactive), respectively.

Turning to `C[C@@H]1CCC[C@H](C)N1NC(=O)c1ccc(Cl)c(S(N)(=O)=O)c1`, the parasite load remaining in experiment [1] is 123% (inactive) and 80.9% (inactive). Also, the viability in experiment [1] was 112% and 106%. Moreover, the fold change was 0.884 (inactive) and 0.878 (inactive) in experiment [2] (setting [6]); 1.72 and 1.06 in experiment [2] (setting [7]). Besides, the cell count is 9180 and 9670 in experiment [2] (setting [8]); 10400 and 11000 in experiment [2] (setting [9]). Besides, the z-score in experiment [3] (setting [10]) was 0.52 (inactive) and -0.675 (inactive); in experiment [3] (setting [11]) it was -0.0626 and -0.387; in experiment [5] it was 0.85 (inactive).

The record behind these values is PubChem BioAssay.
